# Assay outcomes deposited in PubChem BioAssay by several laboratories.
# Shown are actives, neighbours in structure and some others; about 0.77% of the full set was active somewhere.
# Mtb bLac sens = beta-lactam sensitization of Mtb H37Rv; M. tuberculosis H37Rv growth with meropenem, percent inhibition; inhibition, % at 25 µM; 0.27% of 330,000 active; AID 434955;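 further: growth measured after seven days incubation then overnight dye step; 0% = bacteria only wells and 100% = bacteria with antibiotic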
# RecA splice inh = Mtb RecA intein splicing inhibition; P9WHJ3; cell-free RecA intein splicing, fluorescence; AID 2221; 0.75% of 290,000 active; inhibition, % (no concentration beside the values); in the data active means inhibition above about 30%;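 further: 0% = vehicle wells and 100% = reference inhibitor control wells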
# Rv3671c protease = inhibits the M. tuberculosis serine protease Rv3671c | P9WHR9 | inhibition, % at 5.96 µM | 0.048% of 320,000 active; in the data active means inhibition above about 38%;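 further: extracellular domain of Rv3671c used as enzyme; 0% = enzyme with DMSO and 100% = no enzyme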
# Target sequence (P9WHR9 whole entry, looked up, the tested form may be a part): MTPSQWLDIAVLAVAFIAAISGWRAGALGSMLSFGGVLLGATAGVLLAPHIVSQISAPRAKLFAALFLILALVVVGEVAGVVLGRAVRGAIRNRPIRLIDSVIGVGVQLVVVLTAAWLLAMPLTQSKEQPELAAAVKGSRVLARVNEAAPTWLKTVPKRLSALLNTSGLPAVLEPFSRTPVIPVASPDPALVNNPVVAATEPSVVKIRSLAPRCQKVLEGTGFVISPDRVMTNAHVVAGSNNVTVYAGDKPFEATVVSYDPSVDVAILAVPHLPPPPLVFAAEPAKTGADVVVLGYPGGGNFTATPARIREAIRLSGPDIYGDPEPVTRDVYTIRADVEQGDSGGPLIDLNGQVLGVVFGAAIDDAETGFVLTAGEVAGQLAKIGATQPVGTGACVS
# UGM FP inh = Mtb UDP-galactopyranose mutase inhibition; purified UGM, fluorescence polarization probe displacement; inhibition, % at 10 µM; 0.06% of 320,000 active; in the data active means inhibition above about 10%, passing the limit was not always enough
# Mtb hypoxia inh = Mtb hypoxia fluorescent reporter inhibition; M. tuberculosis hypoxia-regulated fluorescent reporter, fluorescence; fluorescence inhibition, % (concentration not given with the values); 0.1% of 300,000 active; in the data active means fluorescence inhibition mostly above about 23%, no sharp cut-off; inactive means mostly below about 17%
# GFP chromo cs = counter-screen: blocks GFP chromophore formation. AID 434968. EC50, µM. cell-free GFP chromophore formation, fluorescence. shares compounds with RecA splice inh. 83% of 2,100 active
# Starred values were filed as active, the others as inactive; nt = no result shown. Unless noted, how the calls were made is not given here.
SMILES,Mtb bLac sens,RecA splice inh,Rv3671c protease,UGM FP inh,Mtb hypoxia inh,GFP chromo cs
Cc1ccc(C)c(Sc2ccc(NC(=O)CCl)cc2)c1,91.2,91.2*,-2.5,-2.2,9.2,6.96*
CC(C)C1C(C#N)=C(N)Oc2n[nH]c(C(C)(C)C)c21 (configuration not stated),2.4,nt,2.4,-0.4,nt,nt
ClCc1nnc(-c2cc3c(s2)CCCC3)o1,nt,39.4*,nt,nt,16.5,27.6*
CCOC(=O)c1c(NC(=O)C=CC(=O)O)sc(C)c1-c1ccccc1,nt,nt,nt,nt,-1.1,nt
CCc1ccc(S(=O)(=O)/N=C2\C=C(Nc3ccc(O)cc3)C(=O)c3ccccc32)cc1,24.3,97.3*,-128.7,-1.2,nt,0.498*
COC(=O)[C@@]12CCCN1C(c1ccc(-c3ccc(C(C)=O)cc3)c(OC)c1)C1C(=O)N(C)C(=O)C12 (some centres not stated),nt,nt,nt,nt,9.6,nt
CC(NC(=O)c1nc[nH]c1C(=O)NC(Cc1ccccc1)C(=O)OC(C)(C)C)c1ccccc1 (configuration not stated),nt,nt,nt,nt,1.4,nt
N#C/C(=C/c1cccn1-c1cccc(C(=O)O)c1)c1ccc(F)cc1,nt,44.8*,nt,nt,10.0,>38
COc1ccc(C=C(c2nc3ccccc3s2)c2nc3ccccc3s2)cc1O,91.9,59.7*,-14.2,-0.8,-1.2,>38
CCN1C(=O)C2C(c3ccc(C)cc3)N3C(=O)N(c4cccc(Cl)c4)C(=O)[C@@]3(Cc3ccccc3)C2C1=O (some centres not stated),nt,nt,nt,nt,-2.8,nt
CC(=O)c1ccc2noc(-c3ccccc3)c2c1,2.8,nt,-0.8,-2.1,-4.1,nt
COc1ccc(/C=N/NC(=O)c2nn(-c3ccc(Cl)cc3)c(=O)c3c(N)scc23)cc1,3.6,40.3*,-21.3,-1.3,nt,17.1*
CC(N=Cc1ccccc1O)c1ccccc1 (configuration not stated),-2.5,1.2,-9.6,-1.0,7.6,nt
C/C(=N\NC(=S)NC(C)C)c1ccccc1,91.7,0.3,-0.1,4.5,nt,nt
Cc1cc(C)n(-c2ccc(NN=C(C#N)C#N)cc2)n1,-3.0,57.0*,2.4,-1.2,19.9,19.3*
CCN1C(=O)c2c(C)nc3ccccc3c2C1=O,-1.1,47.4*,3.9,-0.1,3.3,2.24*
Cc1ccc(-c2[nH]nc3c2C(C)C(C#N)=C(N)O3)cc1 (configuration not stated),-3.1,88.2*,-2.2,0.1,5.9,0.496*
CCCCCOP(=O)(OCCCCC)C1(NS(=O)(=O)c2ccccc2)C=CC(=O)c2ccccc21 (configuration not stated),-2.9,80.5*,-16.8,-3.1,13.1,6.7*
COc1ccc(C(=O)N/N=C(\C)CC(=O)Nc2ccccn2)cc1OC,8.0,16.5,-3.0,4.1,nt,nt
Cc1ccc(C=C2CCC(C3CCCC3)C2=O)cc1 (configuration not stated),nt,nt,nt,nt,1.2,nt
C#CCNC(=O)C=Cc1ccc(C)cc1,nt,nt,nt,nt,20.7,nt
N#C/C(=C\c1c(F)cccc1Cl)c1nn(-c2ccccc2)c(-n2cccc2)c1C#N,11.2,46.3*,-16.7,2.9,nt,>38
COc1cccc(-n2nc(C#N)c(Cl)cc2=O)c1,nt,73.4*,nt,nt,21.5,21.1*
CC(C)Cn1c(C(C)C)nc([N+](=O)[O-])c1S(=O)(=O)c1ccc(F)cc1,-9.4,51.0*,-2.5,-1.6,7.7,>38
NS(=O)(=O)c1ccc(N=Cc2c(O)c3ccccc3oc2=O)cc1,-1.1,36.6*,-5.2,0.9,nt,>38
CCCCOCCCNC(=O)NC(C(=O)OC)C(C)C (configuration not stated),nt,nt,nt,nt,-0.8,nt
COc1ccc(C2NC(=O)NC3=C2CCc2ccccc23)cc1 (configuration not stated),23.4,46.6*,1.5,1.8,nt,32.7*
O=C(NC1(O)C(=O)c2ccccc2C1=O)c1c(Cl)cccc1Cl,62.5,33.6*,-129.2,2.8,2.1,35.6*
O=C1Cc2ccccc2C(=O)N1CCc1ccccc1,-2.2,92.3*,-51.2,0.3,nt,5.48*
N#CC1=C(N)Oc2n[nH]c(-c3ccccc3)c2C1c1ccncc1 (configuration not stated),8.0,64.6*,2.9,2.6,14.0,26.7*
